PME-1 Maybridge – Maybridge compound blocking human PME-1; Q9Y570; recombinant PME-1, FP-Rh probe fluorescence polarization; inhibition, % at 9 µM; actives 0.5% (n = 16,000); in the data active = inhibition above about 30%
rat GALR2 ag – agonists of rat galanin receptor 2 (GALR2); O08726; cell-based GALR2 agonist screen; activation, % at 10 µM; actives 0.5% (n = 16,000); in the data active = activation above about 15%
* = called active by the depositor. This is a sample that favours compounds with a hit; in the whole collection about 0.87% have one here.

O=C1C(Cl)=C(Cl)C(=O)c2ccccc21 was read as PME-1 Maybridge 45* and rat GALR2 ag -18.
Screening CNCC(O)c1ccc([N+](=O)[O-])cc1 (stereo unspecified) returned PME-1 Maybridge 4 and rat GALR2 ag -7.
`COc1cc(C=C(C#N)C#N)cc(OC)c1OC` gave PME-1 Maybridge -1 and rat GALR2 ag -5.

Source: PubChem BioAssay
